From PubChem BioAssay (EPA / NIEHS)
Records with an inconclusive call do not appear. Calls of active or inactive are those of the source. Rule for the calls, unless noted: active = hit-call score of the fitted dose curve at least 0.9, where 1 is the maximum; inactive = score below 0.9.

Tests used:
[1] = biological target: human Purinergic Receptor P2Y, P2RY1 (gene 5028) (UniProt P47900); test: NVS_GPCR_hPY2: NovaScreen (NVS) G Protein-Coupled Receptor Assay for human Purinergic Receptor P2Y (AID 2283281; active = hit-call score of the fitted dose curve at least 0.9, where 1 is the maximum)
Procedure, shortened: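 Cell-free radioligand binding using U937-derived protein, 1 h after dosing, filter-based scintillation counting. Screened in duplicate at 25 uM; actives rerun as concentration-response up to 50 uM; loss of signal versus DMSO.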

[2] = biological target: Estrogen receptor (Homo sapiens) + Estrogen receptor beta (Homo sapiens) (UniProt P03372+Q92731); test: OT_ER_ERaERb_0480: Odyssey Thera (OT) 8-hour HEK293T Protein-Complementation Assay for Estrogen Receptor-alpha/-beta Heterodimer (AID 2283352; active = hit-call score of the fitted dose curve at least 0.9, where 1 is the maximum)
Procedure, shortened: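 Compound added to HEK293T cells carrying split-reporter-tagged ER-alpha and ER-beta LBDs, incubated 8 hours, then imaged by laser scanning cytometer. Signal rise in nucleus, or nucleus and cytoplasm, over vehicle was fitted in the positive direction.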

AR (gene 367) = AR (gene 367) (UniProt P10275); test: ACEA_AR_agonist_80hr: ACEA Biosciences xCELLigence Real-Time Cell Analysis on Androgen Receptor Agonism for Proliferation (AID 2283783; active = hit-call score of the fitted dose curve at least 0.9, where 1 is the maximum;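 note: hits increase impedance growth signal above DMSO baseline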)
Procedure, shortened: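 22Rv1 human prostate cancer cells were seeded after preconditioning in assay medium and monitored overnight, then dosed in an eight-point 1:4 dilution series from 100 uM (≤0.5% DMSO). Impedance-based growth was read at 80 h, gain-of-signal versus DMSO.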

[3] = biological target: Retinoic acid receptor RXR-alpha (Homo sapiens) (UniProt P19793); test: OT_NURR1_NURR1RXRa_1440: Odyssey Thera (OT) 24-hour HEK293T Protein Complementation Assay for Nurr1/retinoid X receptor (RXR) (AID 2283386; active = hit-call score of the fitted dose curve at least 0.9, where 1 is the maximum)
Procedure, shortened: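 HEK293T cells were dosed with compound and read 24 h later by fluorescence intensity in a protein-fragment complementation format, where Nurr1–RXRα interaction reconstitutes a split reporter. Activity was fitted as gain of signal relative to DMSO baseline.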

[4] = read-out: Monokine induced gamma interferon (MIG), CXCL9 (gene 4283); test: BSK_KF3CT_MIG: BioMAP Diversity Plus: KF3CT Assay for Monokine induced gamma interferon (MIG) Biomarker Activity (AID 2284248); conditions: primary human keratinocytes with fibroblasts
Procedure, shortened: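 KF3CT system: keratinocyte/fibroblast co-culture, 24 h post-dose, MIG by ELISA; activity vs DMSO, positive fitting direction.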

[5] = read-out: Collagen I, COL1A1 (gene 1277); test: BSK_hDFCGF_CollagenI: BioMAP Diversity Plus: hDFCGF Assay for Collagen I Biomarker Activity (AID 2284250); conditions: primary human foreskin fibroblasts
Procedure, shortened: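 Primary human foreskin fibroblasts (hDFCGF system) exposed to chemical for 24 h; Collagen I measured by ELISA. Activity fitted in the positive direction relative to DMSO baseline, with SRB total-protein staining in parallel cultures for overt cytotoxicity.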

[6] = read-out: Interferon-inducible T-cell alpha chemoattractant (ITAC), CXCL11 (gene 6373); test: BSK_hDFCGF_ITAC: BioMAP Diversity Plus: hDFCGF Assay for Interferon-inducible T-cell alpha chemoattractant (ITAC) Biomarker Activity (AID 2284251); conditions: primary human foreskin fibroblasts
Procedure, shortened: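 ELISA readout of I-TAC after 24 h chemical exposure; human dermal foreskin fibroblast primary cells. Positive-direction fitting vs DMSO baseline. Parallel SRB total-protein staining (0.1% SRB after 10% TCA fixation, 560 nm) flags cytotoxicity.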

[7] = read-out: Plasminogen activator inhibitor-1 (PAI1), SERPINE1 (gene 5054); test: BSK_KF3CT_PAI1: BioMAP Diversity Plus: KF3CT Assay for Plasminogen activator inhibitor-1 (PAI1) Biomarker Activity (AID 2284252); conditions: primary human keratinocytes with fibroblasts
Procedure, shortened: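 Human primary keratinocyte/foreskin fibroblast co-culture was dosed with compound and sampled at 24 h. PAI-1 was quantified by ELISA, with activity fitted in the positive direction relative to DMSO vehicle as baseline.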

[8] = read-out: Interleukin-8 (IL8), CXCL8 (gene 3576); test: BSK_KF3CT_IL8: BioMAP Diversity Plus: KF3CT Assay for Interleukin-8 (IL8) Biomarker Activity (AID 2284254); conditions: primary human keratinocytes with fibroblasts
Procedure, shortened: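 Chemicals were added to co-cultured human keratinocytes and foreskin fibroblasts, incubated 24 h, then IL-8 was quantified by ELISA. Cytotoxicity was tracked by sulforhodamine B total-protein staining in parallel cultures.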

[9] = read-out: Intercellular Adhesion Molecule 1 (ICAM1), ICAM1 (gene 3383); test: BSK_BE3C_ICAM1: BioMAP Diversity Plus: BE3C Assay for Intercellular Adhesion Molecule 1 (ICAM1) Biomarker Activity (AID 2284278); conditions: primary human bronchial epithelial cells;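 note: cell-surface ICAM-1 protein level quantified by ELISA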
Procedure, shortened: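 Primary human bronchial epithelial cells were exposed to compound for 24 h, after which cell-surface ICAM-1 was quantified by ELISA. Activity was fitted in the gain-of-signal direction against DMSO as negative control and baseline.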

[10] = read-out: Interferon-inducible T-cell alpha chemoattractant (ITAC), CXCL11 (gene 6373); test: BSK_BE3C_ITAC: BioMAP Diversity Plus: BE3C Assay for Interferon-inducible T-cell alpha chemoattractant (ITAC) Biomarker Activity (AID 2284279); conditions: primary human bronchial epithelial cells
Procedure, shortened: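 The assay measures I-TAC levels by ELISA in human primary bronchial epithelial cell cultures 24 hours after chemical treatment. Values reflect signal increase over the DMSO baseline.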

[11] = read-out: Interleukin-8 (IL8), CXCL8 (gene 3576); test: BSK_BE3C_IL8: BioMAP Diversity Plus: BE3C Assay for Interleukin-8 (IL8) Biomarker Activity (AID 2284280); conditions: primary human bronchial epithelial cells
Procedure, shortened: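 ELISA read-out of IL-8 in human lung bronchial epithelial primary cell cultures, 24 h post-dosing; endpoint analysed as signal increase relative to DMSO baseline.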

[12] = read-out: Epidermal growth factor receptor (EGFR), EGFR (gene 1956); test: BSK_BE3C_EGFR: BioMAP Diversity Plus: BE3C Assay for Epidermal growth factor receptor (EGFR) Biomarker Activity (AID 2284281); conditions: primary human bronchial epithelial cells
Procedure, shortened: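 Primary human lung bronchial epithelial cells; compound, 24 h; EGFR measured by ELISA; positive-direction fit vs DMSO baseline.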

KRT18 (gene 3875) = test: BSK_BE3C_Keratin818: BioMAP Diversity Plus: BE3C Assay for Keratin 818 Biomarker Activity (AID 2284282); conditions: primary human bronchial epithelial cells
Procedure, shortened: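 Human primary bronchial epithelial cells in the BE3C system were exposed to test chemical for 24 h, then Keratin 8/18 was quantified by ELISA. Activity was fitted in the positive direction against DMSO as negative control and baseline.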

[13] = read-out: Matrix Metallopeptidase 9 (MMP9), MMP9 (gene 4318); test: BSK_BE3C_MMP9: BioMAP Diversity Plus: BE3C Assay for Matrix Metallopeptidase 9 (MMP9) Biomarker Activity (AID 2284283); conditions: primary human bronchial epithelial cells
Procedure, shortened: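 BE3C, human bronchial epithelial primary cells; 24 h post-dose; MMP-9 by ELISA; positive fit vs DMSO; SRB (0.1%, TCA-fixed, 560 nm) parallel cytotox.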

[14] = read-out: Plasminogen activator inhibitor-1 (PAI1), SERPINE1 (gene 5054); test: BSK_CASM3C_PAI1: BioMAP Diversity Plus: CASM3C Assay for Plasminogen activator inhibitor-1 (PAI1) Biomarker Activity (AID 2284284); conditions: primary human coronary artery smooth muscle cells;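 note: PAI-1 protein level measured by ELISA 24 h after dosing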
[15] = read-out: Monocyte Chemoattractant Protein-1 (MCP1), CCL2 (gene 6347); test: BSK_hDFCGF_MCP1: BioMAP Diversity Plus: hDFCGF Assay for Monocyte Chemoattractant Protein-1 (MCP1) Biomarker Activity (AID 2284285); conditions: primary human foreskin fibroblasts
Procedure, shortened: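 Human foreskin fibroblasts (hDFCGF system) were exposed to compound and secreted MCP-1 was measured by ELISA after 24 hours. Activity was fitted relative to DMSO. Cytotoxicity was checked by SRB total-protein staining in parallel cultures.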

[16] = read-out: Intercellular Adhesion Molecule 1 (ICAM1), ICAM1 (gene 3383); test: BSK_hDFCGF_ICAM1: BioMAP Diversity Plus: hDFCGF Assay for Intercellular Adhesion Molecule 1 (ICAM1) Biomarker Activity (AID 2284287); conditions: primary human foreskin fibroblasts
Procedure, shortened: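 Primary human foreskin fibroblasts (hDFCGF system) dosed with chemical; ICAM-1 quantified by ELISA at 24 h relative to DMSO. Parallel SRB total-protein staining to assess overt cytotoxicity.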

[17] = read-out: TIMP metallopeptidase inhibitor 2 (TIMP2), TIMP2 (gene 7077); test: BSK_hDFCGF_TIMP2: BioMAP Diversity Plus: hDFCGF Assay for TIMP metallopeptidase inhibitor 2 (TIMP2) Biomarker Activity (AID 2284289); conditions: primary human foreskin fibroblasts
Procedure, shortened: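 Primary human foreskin fibroblasts in the hDFCGF system, dosed for 24 h; TIMP-2 level measured by ELISA, fitted in the positive direction against DMSO; cytotoxicity checked in parallel by sulforhodamine B total protein staining.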

[18] = read-out: Thrombomodulin, THBD (gene 7056); test: BSK_LPS_Thrombomodulin: BioMAP Diversity Plus: LPS Assay for Thrombomodulin Biomarker Activity (AID 2284296); conditions: primary human HUVEC with PBMC
Procedure, shortened: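 Human umbilical vein endothelial cells co-cultured with PBMC and stimulated with LPS; cell-surface thrombomodulin measured by ELISA 24 hours after compound. Gain or loss versus DMSO; cytotoxicity checked by SRB staining in parallel cultures.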

Measured: outcome

Sequence of human Purinergic Receptor P2Y, P2RY1 (gene 5028) (P47900 whole entry, looked up): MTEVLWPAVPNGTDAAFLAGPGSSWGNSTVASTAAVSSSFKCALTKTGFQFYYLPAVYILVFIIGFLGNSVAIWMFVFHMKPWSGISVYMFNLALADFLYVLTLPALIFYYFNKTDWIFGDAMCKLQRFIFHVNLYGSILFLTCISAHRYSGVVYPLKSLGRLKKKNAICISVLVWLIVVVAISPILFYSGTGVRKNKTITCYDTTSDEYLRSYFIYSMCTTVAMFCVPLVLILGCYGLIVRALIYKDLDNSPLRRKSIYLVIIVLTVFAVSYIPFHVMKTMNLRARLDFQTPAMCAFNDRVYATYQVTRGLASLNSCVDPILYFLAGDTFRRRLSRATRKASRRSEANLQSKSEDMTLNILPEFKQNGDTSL
Sequence of AR (gene 367) (P10275 whole entry, looked up): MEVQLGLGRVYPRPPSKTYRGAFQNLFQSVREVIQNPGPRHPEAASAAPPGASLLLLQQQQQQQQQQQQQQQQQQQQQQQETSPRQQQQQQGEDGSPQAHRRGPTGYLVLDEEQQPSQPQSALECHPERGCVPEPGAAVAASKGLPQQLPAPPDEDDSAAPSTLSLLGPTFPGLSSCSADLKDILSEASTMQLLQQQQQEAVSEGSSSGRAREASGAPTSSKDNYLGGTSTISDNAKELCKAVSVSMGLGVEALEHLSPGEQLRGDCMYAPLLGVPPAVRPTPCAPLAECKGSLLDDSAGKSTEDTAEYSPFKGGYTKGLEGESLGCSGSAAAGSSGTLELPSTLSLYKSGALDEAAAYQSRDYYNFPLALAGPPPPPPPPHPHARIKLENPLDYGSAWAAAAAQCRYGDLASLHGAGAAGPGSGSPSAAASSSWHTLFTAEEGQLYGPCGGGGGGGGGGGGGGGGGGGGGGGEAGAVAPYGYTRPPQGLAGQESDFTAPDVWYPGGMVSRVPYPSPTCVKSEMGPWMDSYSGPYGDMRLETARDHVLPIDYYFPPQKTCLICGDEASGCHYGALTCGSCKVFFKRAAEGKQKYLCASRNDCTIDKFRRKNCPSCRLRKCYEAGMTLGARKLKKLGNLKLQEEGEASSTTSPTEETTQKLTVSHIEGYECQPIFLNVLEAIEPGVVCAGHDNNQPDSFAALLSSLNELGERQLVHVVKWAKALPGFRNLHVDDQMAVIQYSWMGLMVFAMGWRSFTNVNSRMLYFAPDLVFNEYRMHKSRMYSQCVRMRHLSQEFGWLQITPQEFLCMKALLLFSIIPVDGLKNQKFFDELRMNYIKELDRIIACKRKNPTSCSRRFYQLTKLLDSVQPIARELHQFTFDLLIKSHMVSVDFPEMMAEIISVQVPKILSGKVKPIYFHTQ
Sequence of Retinoic acid receptor RXR-alpha (Homo sapiens) (P19793 whole entry, looked up, the tested form may be a part): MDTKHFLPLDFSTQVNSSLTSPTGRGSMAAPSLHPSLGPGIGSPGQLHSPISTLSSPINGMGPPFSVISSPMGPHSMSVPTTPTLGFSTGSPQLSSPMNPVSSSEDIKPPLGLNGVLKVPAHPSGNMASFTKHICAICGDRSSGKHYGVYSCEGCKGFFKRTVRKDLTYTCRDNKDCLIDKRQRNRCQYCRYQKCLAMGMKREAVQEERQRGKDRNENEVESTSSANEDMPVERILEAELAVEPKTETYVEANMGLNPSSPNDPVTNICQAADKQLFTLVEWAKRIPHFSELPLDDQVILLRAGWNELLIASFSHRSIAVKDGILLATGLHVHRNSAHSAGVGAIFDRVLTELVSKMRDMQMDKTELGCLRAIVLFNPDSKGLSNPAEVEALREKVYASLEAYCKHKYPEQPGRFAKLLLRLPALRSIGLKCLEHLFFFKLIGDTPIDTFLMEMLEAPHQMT
Sequence of Estrogen receptor (Homo sapiens) + Estrogen receptor beta (Homo sapiens) (P03372 whole entry, looked up): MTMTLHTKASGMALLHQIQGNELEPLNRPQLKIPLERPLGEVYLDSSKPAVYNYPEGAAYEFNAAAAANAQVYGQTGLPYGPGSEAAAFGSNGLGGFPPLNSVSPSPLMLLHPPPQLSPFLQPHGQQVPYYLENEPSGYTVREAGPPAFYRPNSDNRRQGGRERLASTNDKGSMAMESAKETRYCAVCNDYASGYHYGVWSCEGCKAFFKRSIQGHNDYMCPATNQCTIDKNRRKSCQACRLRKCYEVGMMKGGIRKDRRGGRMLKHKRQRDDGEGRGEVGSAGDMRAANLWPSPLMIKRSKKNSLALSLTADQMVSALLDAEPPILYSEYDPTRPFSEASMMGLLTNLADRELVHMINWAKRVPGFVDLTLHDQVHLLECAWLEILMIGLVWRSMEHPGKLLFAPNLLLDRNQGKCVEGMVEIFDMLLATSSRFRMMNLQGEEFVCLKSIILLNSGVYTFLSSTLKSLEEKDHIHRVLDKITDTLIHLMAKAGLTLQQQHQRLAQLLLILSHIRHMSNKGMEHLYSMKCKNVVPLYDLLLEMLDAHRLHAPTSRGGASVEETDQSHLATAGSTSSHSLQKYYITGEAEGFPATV
Sequence of Estrogen receptor (Homo sapiens) + Estrogen receptor beta (Homo sapiens) (Q92731 whole entry, looked up): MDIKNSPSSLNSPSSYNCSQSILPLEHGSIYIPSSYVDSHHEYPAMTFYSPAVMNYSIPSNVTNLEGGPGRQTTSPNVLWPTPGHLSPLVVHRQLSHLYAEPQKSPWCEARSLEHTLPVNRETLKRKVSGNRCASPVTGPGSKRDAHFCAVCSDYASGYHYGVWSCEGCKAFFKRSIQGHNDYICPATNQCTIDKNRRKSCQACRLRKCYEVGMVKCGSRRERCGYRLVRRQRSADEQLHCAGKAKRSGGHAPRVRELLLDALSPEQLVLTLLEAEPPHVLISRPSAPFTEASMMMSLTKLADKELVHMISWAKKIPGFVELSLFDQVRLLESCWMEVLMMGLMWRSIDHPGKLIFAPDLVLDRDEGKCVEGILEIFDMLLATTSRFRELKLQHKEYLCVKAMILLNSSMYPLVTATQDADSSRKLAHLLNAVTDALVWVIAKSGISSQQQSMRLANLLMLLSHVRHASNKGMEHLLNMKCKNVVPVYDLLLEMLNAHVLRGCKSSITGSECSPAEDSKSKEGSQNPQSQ

CCOC(=O)NC(=S)Nc1ccccc1NC(=S)NC(=O)OCC
inactive: [1]

c1ccc2c(c1)CCCC2
inactive: [2] | AR (gene 367)

CCOC(=O)COc1ccc(Cl)cc1Cl
inactive: [3]

O=[N+]([O-])O
not listed: [1] | [2] | AR (gene 367) | [3]
inactive: all other assays above
